Consider 15 compounds from PubChem BioAssay (EPA / NIEHS).

Several values for one entry are separate records, joined by “and”; a condition that tells them apart may be missing. Equal entries are not always repeated. Inconclusive results are not listed. The source holds several records for some structures; these can differ, active in one and inactive in another. Activity calls are given as the source filed them. Rule for the calls: active = hit-call score of the fitted dose curve at least 0.9, where 1 is the maximum; inconclusive = response in the unintended direction; inactive = score below 0.9.

Chain of human Opioid Receptor Mu (Opiate Mu), OPRM1 (gene 4988) (P35372 whole entry, looked up): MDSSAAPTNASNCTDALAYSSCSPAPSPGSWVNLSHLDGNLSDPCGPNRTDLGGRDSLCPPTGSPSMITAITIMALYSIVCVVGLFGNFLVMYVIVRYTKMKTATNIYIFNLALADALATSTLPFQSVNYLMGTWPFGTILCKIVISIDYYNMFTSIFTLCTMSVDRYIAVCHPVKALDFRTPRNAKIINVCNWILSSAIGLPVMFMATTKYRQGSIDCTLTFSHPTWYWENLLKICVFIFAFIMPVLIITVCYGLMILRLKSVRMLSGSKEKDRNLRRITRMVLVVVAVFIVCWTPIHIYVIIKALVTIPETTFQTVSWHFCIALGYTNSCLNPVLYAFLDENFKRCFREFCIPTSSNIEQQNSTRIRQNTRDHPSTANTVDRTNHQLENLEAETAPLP

For this test, the target named is human Opioid Receptor Mu (Opiate Mu), OPRM1 (gene 4988) (UniProt P35372). Nature of the test: NVS_GPCR_hOpiate_mu: NovaScreen (NVS) G Protein-Coupled Receptor Assay for human Opioid Receptor Mu (Opiate Mu) (AID 2283290).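 Note: hits lower bound tracer signal versus DMSO meaning displacement of the ligand.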 As to the method:
NVS_GPCR_hOpiate_mu is a biochemical, single-readout assay that uses extracted gene-proteins from CHO in a cell-free assay. Measurements were taken 2.5 hours after chemical dosing in a 96-well plate.NVS_GPCR_hOpiate_mu is one of one assay component(s) measured or calculated from the NVS_GPCR_hOpiate_mu assay. It is designed to make measurements of radioligand binding, a form of binding reporter, as detected with scintillation counting signals by Filter-based radiodetection technology.Data from the assay component NVS_GPCR_hOpiate_mu was analyzed into 1 assay endpoint. This assay endpoint, NVS_GPCR_hOpiate_mu, was analyzed in the positive analysis fitting direction relative to DMSO as the negative control and baseline of activity. Using a type of binding reporter, loss-of-signal activity can be used to understand changes in the binding as they relate to the gene OPRM1. Furthermore, this assay endpoint can be referred to as a primary readout, because the performed assay has only produced 1 assay endpoint. To generalize the intended target to other relatable targets, this assay endpoint is annotated to the gpcr intended target family, where the subfamily is rhodopsin-like receptor.
Binding assays used specific radioligands (tritiated, iodinated) with non-radioactive competitive displacement ligands in agonist or antagonist protocols (as indicated) and various reference compounds and inhibitors to titrate specific binding to receptors and transporters. Most enzyme assays (CYPs, kinases, phosphatases, proteases, HDACs) used recombinant protein and specific substrates (fluorescence mostly, some colorimetric and radioactive) and inhibitors, followed by a biochemical separation of substrate and product. All assays for the biochemical HTS were initially run in duplicate at a single concentration (10 uM for CYP450 assays and 25 uM for all others). […] Each assay was run with positive and negative controls, and concurrent controls on every plate. The follow-up (secondary) screen tested active chemical-pairs in concentration series, as well as a few additional assays not tested in the primary screen, some selected negative inactives, and several cases re-run in the concentration series for confirmatory purposes.
For orientation: AC50 means the concentration giving half of the maximal activity seen. As to `CC(=O)O[C@]1(C(C)=O)CC[C@H]2[C@@H]3C=C(Cl)C4=CC(=O)[C@@H]5C[C@@H]5[C@]4(C)[C@H]3CC[C@@]21C`, the outcome was inactive; the half-maximal activity concentration (AC50) was 474 nM (active) and 612 nM (active).

Take `Oc1ccc(O)cc1`: the half-maximal activity concentration (AC50) was 15.3 µM (active).

`COC(=O)[C@H]1[C@H]2C[C@@H]3c4[nH]c5cc(OC)ccc5c4CCN3C[C@H]2C[C@@H](OC(=O)c2cc(OC)c(OC)c(OC)c2)[C@@H]1OC`: the AC50 was 7.12 µM (active).

For the compound `CSc1ccc(Oc2ccc(S(N)(=O)=O)cc2CN(C)C)cc1C`, the AC50 is 8.3 µM (active).

Regarding `Oc1ccccc1O`, the outcome was inactive.

For the compound `S=c1[nH]c2ccccc2s1`, the call was inactive.

Take `CCCCCCCCCCCCCCOS(=O)(=O)O`: the half-maximal activity concentration (AC50) is 8.03 µM (active).

On to `CCCCC(CC)COP(=O)(OCC(CC)CCCC)OCC(CC)CCCC` (stereo unspecified), for which the result was inactive.

In the case of `CN(C)C(=O)NC1(c2ccccc2)CCN(CC[C@@]2(c3ccc(F)c(F)c3)CN(C(=O)c3ccccc3)CCO2)CC1`, the AC50 is 14.9 µM (active).

`CN(C)C(=O)NC1(c2ccccc2)CCN(CCC[C@]2(c3ccc(Cl)c(Cl)c3)CCCN(C(=O)c3ccccc3)C2)CC1`: the concentration at half-maximal activity (AC50) was 3.14 µM (active).

For the compound `Cc1occc(=O)c1O`, the call was inactive.

For the compound `Nc1nc(=S)c2[nH]cnc2[nH]1`, the outcome was inactive.

As for `CN(C)CCCN1c2ccccc2Sc2ccc(Cl)cc21`, the half-maximal activity concentration (AC50) was 10.3 µM (active).

Consider `COc1ccc(OC(F)(F)F)cc1CN[C@H]1CCCN[C@H]1c1ccccc1`, for which the half-maximal activity concentration (AC50) was 7.3 µM (active).

`O=C(N[C@@H](c1ccccc1)[C@@H]1CCCCN1)c1cccc(C(F)(F)F)c1Cl`: the AC50 is 10.8 µM (active).
